TIM10 inh – growth inhibitors of isogenic TIM10 control yeast, primary screen, counter-screen for tim10-1 yeast inhibitor project, luminescence, uHTS; S. cerevisiae TIM10 strain growth, BacTiter-Glo luminescence, 24 h; inhibition, % at 10 µM; actives 1.4% (n = 330,000);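 active means inhibition of 40% or more at the single tested concentration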;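 further: wild-type TIM10 isogenic control strain grown at permissive 25 °C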
tim10-1 inh – growth inhibitors of tim10-1 mutant yeast, primary screen, luminescence, uHTS | S. cerevisiae tim10-1 ts strain growth, BacTiter-Glo, 24 h | inhibition, % at 20 µM | actives 2.2% (n = 330,000);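 active means inhibition of at least 40%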;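 further: mutant grown at 25 °C; 0% = DMSO wells with yeast and 100% = wells holding no yeast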
PfHsp90 set2 – growth inhibition of PfHsp90-expressing yeast, primary screen, antimalarial PfHsp90 inhibitor project, S. cerevisiae, BacTiter-Glo luminescence, single point, set 2; BacTiter-Glo ATP, 48 h; yeast lacking PDR1 and PDR3 efflux regulators; inhibition, % at 9.4 µM; actives 0.32% (n = 310,000);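 active means every replicate shows inhibition above about 80%, whatever the replicate mean, limit read from the data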;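 further: 0% = DMSO neutral controls and 100% = 20 µM radicicol positive controls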
NLRP3 yeast inh – NALP3 inflammasome inhibitors in reconstituted yeast, primary screen, luminescence, uHTS. Yeast reconstituted NLRP3/ASC/caspase-1, beta-gal luminescence, 24 h. inhibition, % at 10 µM. actives 0.39% (n = 330,000);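 active means inhibition of 50% or more; inactive means inhibition below 50%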;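 further: plate controls were induced DMSO wells for no effect and uninduced yeast grown without galactose for full effect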
tim23-1 inh – growth inhibitors of tim23-1 mutant yeast, primary screen, luminescence, uHTS. S. cerevisiae tim23-1 growth, BacTiter-Glo luminescence, 24 h. inhibition, % at 20 µM. actives 1.3% (n = 330,000). AID 463212, 2010;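 active means growth inhibition of the mutant yeast at or above 50%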;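 further: temperature-sensitive mutant grown at 25 °C; plate controls were DMSO-treated mutant yeast for no effect and medium wells lacking yeast for full effect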
tim10-1 confirm – growth inhibitors of tim10-1 mutant yeast, confirmation, single concentration, luminescence, S. cerevisiae; actives 56% (n = 7,400); shares compounds with tim10-1 inh; S. cerevisiae tim10-1 ts strain growth, BacTiter-Glo, 24 h; inhibition, % at 20 µM;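 active means inhibition of yeast growth at or above a set limit in either of two repeat tests at 20 µM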;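 further: tim10-1 mutant grown at permissive 25 °C to find synthetic lethal compounds; 0% = DMSO yeast wells and 100% = medium wells without yeast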
TIM10 conf – growth inhibitors of wild-type TIM10 yeast, confirmation, counter-screen for tim10-1 synthetic lethality project, single concentration, luminescence, S. cerevisiae; S. cerevisiae tim10 strain growth, BacTiter-Glo luminescence, 24 h; inhibition, % at 10 µM; shares compounds with TIM10 inh; AID 463215, 2010; actives 63% (n = 4,600);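 active means inhibition of yeast growth at or above a set limit in either of two replicates at 10 µM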;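 further: this counterscreen used the strain with wild-type TIM10; 0% = yeast with DMSO and 100% = medium wells lacking yeast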
tim23-1 confirm – tim23-1 mutant yeast growth inhibitors, confirmation, luminescence, single concentration | shares compounds with tim23-1 inh | S. cerevisiae tim23-1 growth, BacTiter-Glo luminescence, 24 h | inhibition, % at 20 µM | actives 83% (n = 4,400) | AID 463218, 2010;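 active means inhibition above about 39% in either of two replicate wells at 20 µM, limit read from the data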;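 further: temperature-sensitive tim23-1 mutant grown at 25 °C; 0% = DMSO wells with yeast and 100% = medium wells without yeast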
* marks the source's active call; other numbers are inactive results. Sampled rows, rich in hits. Any-hit rate of the full collection: about 3.7%.

What do the screens show for `COc1ccc(OC(=O)COc2ccccc2C)cc1`?
TIM10 inh: 11; tim10-1 inh: -15; NLRP3 yeast inh: 6; tim23-1 inh: 0

Results for CC(C)(C)S(=O)(=O)N1C[C@@H]2C(=CC[C@H]3C(=O)N(c4ccccc4)C(=O)[C@@H]23)[C@@H]1CCO ?
PfHsp90 set2: 13

How did O=C(OCc1ccccc1)N(CCCCN(CCCNCc1ccccc1)C(=O)OCc1ccccc1)CCCNCc1ccccc1 do in these assays?
PfHsp90 set2: -33

Results for O=[N+]([O-])c1nn(-c2ccc3c(c2)OCCO3)n(O)c1=Nc1ccc(Cl)cc1 ?
TIM10 inh: 20; tim10-1 inh: 24; PfHsp90 set2: 35; NLRP3 yeast inh: 36; tim23-1 inh: 44

Results for O=C(NC(=S)Nc1cc(Cl)ccc1N1CCOCC1)c1ccccc1[N+](=O)[O-] ?
TIM10 inh: 45*; tim10-1 inh: 51*; PfHsp90 set2: -29; NLRP3 yeast inh: 32; tim23-1 inh: 56*; tim10-1 confirm: 50*; TIM10 conf: 47*; tim23-1 confirm: 55*

Results for COc1ccc(N2C(=O)C(Cl)=C(Oc3cccc(OC)c3)C2=O)cc1 ?
TIM10 inh: 75*; tim10-1 inh: 72*; PfHsp90 set2: 2; NLRP3 yeast inh: 16; tim23-1 inh: 53*; tim10-1 confirm: 57*; TIM10 conf: 82*; tim23-1 confirm: 4

Results for CCc1sc(C(=O)Nc2ncccc2C)cc1C ?
TIM10 inh: -15; tim10-1 inh: 2; PfHsp90 set2: 20; NLRP3 yeast inh: 26; tim23-1 inh: 20

Results for COc1cccc(C(=O)Nc2ccc(Cl)c(C(F)(F)F)c2)c1 ?
TIM10 inh: 61*; tim10-1 inh: 64*; PfHsp90 set2: 57; NLRP3 yeast inh: 11; tim23-1 inh: 68*; tim10-1 confirm: 57*; TIM10 conf: 50*; tim23-1 confirm: 75*

What do the screens show for `Cn1c(N)c(C(=O)COC(=O)c2cc(S(=O)(=O)NCc3ccccc3)ccc2O)c(=O)n(C)c1=O`?
PfHsp90 set2: 0

What do the screens show for `CCN(CC)c1ccc(/C=N/NC(=S)NCc2ccco2)cc1`?
TIM10 inh: 46*; tim10-1 inh: 42*; PfHsp90 set2: -4; NLRP3 yeast inh: 13; tim23-1 inh: 51*; tim10-1 confirm: 34*; TIM10 conf: -4; tim23-1 confirm: 40*

How did N/C(=N\OC(=O)c1ccc(Cl)cc1Cl)c1cccnc1 do in these assays?
TIM10 inh: 51*; tim10-1 inh: 58*; NLRP3 yeast inh: 18; tim23-1 inh: 52*; tim10-1 confirm: 55*; TIM10 conf: 36*; tim23-1 confirm: 42*

What do the screens show for `c1csc(-c2nc(NCC3CCCO3)c3ccccc3n2)c1` (centres undefined)?
TIM10 inh: 19; tim10-1 inh: 23; PfHsp90 set2: -1; NLRP3 yeast inh: 28; tim23-1 inh: 35

How did COc1ccc(-c2ccnc3nc(N4CCN(c5ccccc5)CC4)nn23)cc1 do in these assays?
TIM10 inh: 47*; tim10-1 inh: 43*; NLRP3 yeast inh: 27; tim23-1 inh: 48; tim10-1 confirm: 36*; TIM10 conf: 26

How did CCOC(=O)n1c(=O)n(Cc2cccc(C)c2)c2ccccc21 do in these assays?
TIM10 inh: 35; tim10-1 inh: 51*; PfHsp90 set2: -39; NLRP3 yeast inh: 14; tim23-1 inh: 59*; tim10-1 confirm: 41*; tim23-1 confirm: 53*

How did O=C(N/N=C\c1ccc([N+](=O)[O-])s1)c1cncc(Br)c1 do in these assays?
TIM10 inh: 55*; tim10-1 inh: 45*; PfHsp90 set2: 3; NLRP3 yeast inh: 27; tim23-1 inh: 69*; tim10-1 confirm: 35*; TIM10 conf: 51*; tim23-1 confirm: 69*

Results for O=c1[nH]c(NCCO)nc2c1C1(CCCC1)Cc1ccccc1-2 ?
TIM10 inh: 4; tim10-1 inh: 20; PfHsp90 set2: 34; NLRP3 yeast inh: 16; tim23-1 inh: 10

How did CC(=O)Oc1c(Cl)c(N2CCOCC2)c(OC(C)=O)c2ccccc12 do in these assays?
TIM10 inh: 39; tim10-1 inh: 49*; PfHsp90 set2: -12; NLRP3 yeast inh: -22; tim23-1 inh: 53*; tim10-1 confirm: 41*; tim23-1 confirm: 41*

What do the screens show for `Cc1ccnc(NC(=O)c2ccccc2NC(=O)c2ccc(Cl)cc2Cl)c1`?
TIM10 inh: 2; tim10-1 inh: 3; PfHsp90 set2: -4; NLRP3 yeast inh: 23; tim23-1 inh: 4

Results for COc1ccc(C(=O)c2c(C(F)(F)F)oc3c2C(=O)c2ccccc2C3=O)cc1 ?
TIM10 inh: 51*; tim10-1 inh: 55*; PfHsp90 set2: -45; NLRP3 yeast inh: 25; tim23-1 inh: 79*; tim10-1 confirm: 52*; TIM10 conf: 76*; tim23-1 confirm: 73*

How did O=C1/C(=C/c2cccc(F)c2)Oc2cc(O)ccc21 do in these assays?
TIM10 inh: 24; tim10-1 inh: 52*; PfHsp90 set2: 22; NLRP3 yeast inh: 14; tim23-1 inh: 52*; tim10-1 confirm: 39*; tim23-1 confirm: 71*

What do the screens show for `CC(C(=O)NCc1ccc(F)cc1)n1ccc2cc(S(=O)(=O)N3CCCC3)ccc21` (centres undefined)?
TIM10 inh: 8; tim10-1 inh: 7; PfHsp90 set2: -6; NLRP3 yeast inh: 5; tim23-1 inh: 14

Results for CCOc1ccc(CN(C(=O)c2cc(=O)c3cc(C)cc(C)c3o2)C2CCS(=O)(=O)C2)cc1 (centres undefined) ?
TIM10 inh: 6; tim10-1 inh: 7; PfHsp90 set2: 17; NLRP3 yeast inh: 10; tim23-1 inh: 10

What do the screens show for `Cc1ccc(S(=O)(=O)Nc2cc(Cl)c(O)c3ncccc23)cc1`?
TIM10 inh: 45*; tim10-1 inh: 62*; PfHsp90 set2: 104*; NLRP3 yeast inh: 20; tim23-1 inh: 73*; tim10-1 confirm: 29; TIM10 conf: 49*; tim23-1 confirm: 82*

How did Oc1c(C2=NCCNC(C(F)(F)F)=C2)ccc2ccccc12 do in these assays?
TIM10 inh: 44*; tim10-1 inh: 48*; PfHsp90 set2: -5; NLRP3 yeast inh: 32; tim23-1 inh: 59*; tim10-1 confirm: 31; TIM10 conf: 43*; tim23-1 confirm: 71*

High-throughput results deposited in PubChem BioAssay by several laboratories.
